Source: PubChem BioAssay (National Center for Advancing Translational Sciences (NCATS))
G9a block – inhibitors of human histone lysine methyltransferase G9a | G9a H3K9 monomethylation, AlphaScreen, 2 h | Q96KQ7 | AID 504332 | 350,000 compounds, 8.8% hits | Potency, µM (doses to about 102 µM), for inactives: top-dose activity, negative = inhibition, actives largely listed as inhibitors; note: % is set by controls: 0 for no effect and ±100 for the full control effect; nearly all actives have a fitted effect of over 75% in size
Target sequence (Q96KQ7 913-1193 limits assumed): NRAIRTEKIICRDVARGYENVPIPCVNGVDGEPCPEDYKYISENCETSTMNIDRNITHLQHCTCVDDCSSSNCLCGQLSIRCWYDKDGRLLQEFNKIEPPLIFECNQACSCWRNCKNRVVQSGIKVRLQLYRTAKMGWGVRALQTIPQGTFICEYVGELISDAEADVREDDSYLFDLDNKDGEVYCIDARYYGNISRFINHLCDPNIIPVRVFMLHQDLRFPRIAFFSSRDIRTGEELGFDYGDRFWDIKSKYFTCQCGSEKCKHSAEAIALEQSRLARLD
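Using a bead-based AlphaScreen, monomethylated H3K9 product from 2 h room-temperature reactions (G9a 20 nM, peptide 500 nM, SAM 20 uM) was detected with 0.5 ug/mL rabbit anti-H3K9me1 antibody.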
BAZ2B block – inhibitors of human BAZ2B bromodomain. AlphaScreen BAZ2B-H3K14Ac peptide displacement. Potency, µM (series often up to 114 µM), inactives show at the highest dose activity change, negative = inhibition, most hits filed as inhibitors. 360,000 compounds, 4.4% hits. AID 504333; note: % is set by controls: 0 for no effect and ±100 for the full control effect; nearly all actives have a fitted effect of over 60% in size
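BAZ2B 50 nM plus b-H3(5-23)K14Ac 50 nM, PBS pH 7.4/0.01% Tween-20, 30 min RT; compound added (max 110 uM), 30 min RT; streptavidin donor/Ni-chelate acceptor beads 10 ug/mL final, 20 min dark; AlphaScreen read.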
JMJD2A Tudor inh – blocks the human JMJD2A Tudor domain; O75164; AlphaScreen JMJD2A-Tudor / H3K4me3 peptide binding; Potency, µM (highest dose often 114 µM), without a hit: at the top dose activity change, negative = inhibition, most hits filed as inhibitors; 390,000 compounds, 4.4% hits; AID 504339; note: % is set by controls: 0 for no effect and ±100 for the full control effect; nearly all actives have a fitted effect of over 50% in size
PLK1 PBD inh – inhibitors of human PLK1 polo-box domain binding; Potency, µM, for inactives: max response, negative = inhibition, usual class: inhibitors; Plk1 PBD binding of FITC phosphopeptide, fluorescence polarization; AID 720504; 360,000 compounds, 2.8% hits; note: series mostly up to about 57 µM; % is set by controls: 0 for no effect and ±100 for the full control effect; nearly all actives have a fitted effect of over 65% in size
HP1b chromo inh – inhibitors of HP1-beta chromodomain binding to methylated histone tails; AlphaScreen HP1-beta / biotin-H3K9me3 peptide binding; Potency, µM (top dose mostly 114 µM), inactives show at the highest dose activity change, negative = inhibition, hits mostly inhibitors; P83916; 390,000 compounds, 0.56% hits; note: nearly all actives have a fitted effect of over 70% in size
Target sequence (P83916 whole entry, looked up): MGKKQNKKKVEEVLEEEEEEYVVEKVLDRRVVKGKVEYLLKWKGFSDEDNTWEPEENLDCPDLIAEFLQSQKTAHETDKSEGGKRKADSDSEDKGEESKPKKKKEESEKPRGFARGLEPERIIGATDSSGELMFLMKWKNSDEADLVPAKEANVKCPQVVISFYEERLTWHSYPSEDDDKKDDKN
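HP1-beta protein (50 nM final) preincubated 30 min at room temperature with biotinylated H3(1-18)K9me3 peptide (50 nM) in PBS pH 7.4, 0.01% Tween-20, then compound added for 30 min. AlphaScreen streptavidin donor/nickel chelate acceptor beads (10 ug/mL final), 30 min dark, luminescence read.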
Sfp inh – inhibitors of Bacillus subtilis Sfp phosphopantetheinyl transferase. Q9F4F7. Biochemical Sfp PPTase activity, qHTS. Potency, µM, without a hit: largest response in the series, negative = inhibition, hits mostly inhibitors. 310,000 compounds, 3.5% hits. AID 1490;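 note: the enzyme is Sfp with the accession as filed and its product quenches rhodamine fluorescence; 0% = enzyme reaction without inhibitor and -100% = no enzyme wells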
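After 15 min at room temperature with compound, 15 nM Sfp received 5 uM rhodamine-CoA plus 12.5 uM BHQ-2-ybbR (50 mM Hepes pH 7.6, 10 mM MgCl2). Rate came from the fluorescence difference over 30 min, ex 525/em 598 nm.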
Active calls of the source: *; [ ] = remark or other dose. Compounds with a hit are over-represented: about 12% of the library has one in this group of screens. Calls come from the whole dose curve; as a rule, active = well fitted curve in the direction sought with a large enough effect; inconclusive = small, poorly fitted or top-dose-only effect, or another doubt; inactive = no such curve, though single readings can be large; an effect the other way counts as inactive or inconclusive. Potency is the fitted concentration of half-maximal effect.

CCOc1ccc(CCNC(=O)CS(=O)Cc2nc(-c3ccc(OC)cc3)oc2C)cc1OCC (stereo not given) was read as G9a block 50.1µM*, BAZ2B block -13.0%, JMJD2A Tudor inh -19.1%, PLK1 PBD inh -5.4%, HP1b chromo inh 31.5% and Sfp inh 3.7%.
For Cc1ncc([N+](=O)[O-])n1CC(=O)Nc1ccc(F)c(Cl)c1 the results were G9a block 22.0%, BAZ2B block 0.9%, JMJD2A Tudor inh 7.0%, PLK1 PBD inh -7.8%, HP1b chromo inh 34.1% and Sfp inh 1.7%.
COc1cc2c3c(c1)-c1c(sn(-c4cc(OC)ccc4OC)c1=S)C(C)(C)N3C(=O)C2=O was read as G9a block inconclusive, BAZ2B block 7.08µM*, JMJD2A Tudor inh 4.2%, PLK1 PBD inh -0.6%, HP1b chromo inh 18.6% and Sfp inh -10.1%.
Screening O=C(O)c1ccccc1/C=N/NC(=O)c1cc(-c2ccco2)nc2ccccc12 returned G9a block 14.1µM*, BAZ2B block 20µM*, JMJD2A Tudor inh 50.1µM*, PLK1 PBD inh inconclusive, HP1b chromo inh inconclusive and Sfp inh 10µM*.
For Cc1[nH]n(-c2ccccc2)c(=O)c1C=Nc1ccc(S(=O)(=O)NC(N)=O)cc1 the results were G9a block inconclusive, BAZ2B block -22.3%, JMJD2A Tudor inh -2.4%, PLK1 PBD inh 2.0%, HP1b chromo inh 43.1% and Sfp inh 17.1%.
`Cc1ccccc1OCC(=O)Nc1ccccc1-c1ccccc1NC(=O)COc1ccccc1C` gave G9a block 50.1µM*, BAZ2B block -8.0%, JMJD2A Tudor inh -10.3%, PLK1 PBD inh -9.2%, HP1b chromo inh 16.8% and Sfp inh 3.8%.
`CCOC(=O)c1c(C)n(-c2ccccc2)c2ccc(OC(=O)COc3ccc(Cl)cc3)cc12` gave G9a block -40.8%[59 µM], BAZ2B block 4.6%, JMJD2A Tudor inh -14.1% and HP1b chromo inh 45.8%.
Screening COc1ccccc1CN(Cc1cccnc1)S(=O)(=O)c1ccc(-n2cnnn2)c(OC)c1 returned G9a block 7.7%, BAZ2B block -1.4%, JMJD2A Tudor inh -11.0%, PLK1 PBD inh 1.4%, HP1b chromo inh -7.5% and Sfp inh 3.0%.
`COC1=CC(=Cc2c(N)n3nc(CC(=O)N4CCOCC4)sc3nc2=O)C=C(OC)C1=O` gave G9a block inconclusive, BAZ2B block 44.7µM*, JMJD2A Tudor inh inconclusive, PLK1 PBD inh 124.2%, HP1b chromo inh 3.2%[57 µM] and Sfp inh -3.1%.
For Cc1ccc2cc(CN(Cc3ccco3)C(=S)NCC3CCCO3)c(=O)[nH]c2c1 (stereo not given) the results were G9a block -46.4%, BAZ2B block -30.6%, JMJD2A Tudor inh -28.9%, PLK1 PBD inh -12.5%, HP1b chromo inh 7.6% and Sfp inh 7.8%.
CN(C)c1ccc(N=C/C=C2/N(C)c3ccccc3C2(C)C)cc1 was read as G9a block 7.08µM*, BAZ2B block 20µM*, JMJD2A Tudor inh 39.8µM*, PLK1 PBD inh 9.3%, HP1b chromo inh inconclusive and Sfp inh -26.8%.
COc1ccc(Cl)cc1NC(=O)CSc1nnc(C2CC2)n1C was read as G9a block 14.8%, BAZ2B block -2.3%, JMJD2A Tudor inh -10.9%, PLK1 PBD inh -5.0%, HP1b chromo inh inconclusive and Sfp inh 10.6%.
For Oc1ccccc1C1=Nc2nc3ccccc3n2C(c2ccccc2)C1 (stereo not given) the results were G9a block 12.6µM*, BAZ2B block inconclusive, JMJD2A Tudor inh inconclusive, PLK1 PBD inh -19.8%, HP1b chromo inh 4.4% and Sfp inh -23.3%.
O=C1OC(c2ccccc2)/C(=C(/O)c2ccc(Cl)cc2)C1=O (stereo not given) was read as G9a block -3.9%[12.7 µM], BAZ2B block inconclusive, JMJD2A Tudor inh 25.1µM*, PLK1 PBD inh -21.9%, HP1b chromo inh -5.6% and Sfp inh 7.9%.
`CCCC(=O)NNC(=O)CC(=O)Nc1ccccc1C(=O)O` gave G9a block 50.1µM*, BAZ2B block -20.7%, JMJD2A Tudor inh -13.2%, PLK1 PBD inh 2.1%, HP1b chromo inh 4.1%[57 µM] and Sfp inh 21.7%.
For O=c1cnnc(N/N=C/c2ccc3c(c2)OCO3)[nH]1 the results were G9a block 44.7µM*, BAZ2B block -27.4%, JMJD2A Tudor inh -5.9%[11.4 µM], PLK1 PBD inh -14.8%, HP1b chromo inh 20.1% and Sfp inh inconclusive.
Screening COc1cccc(C(NC(=O)c2ccccc2F)NC(=O)c2ccccc2F)c1 returned G9a block -4.4%, BAZ2B block 8.2%, JMJD2A Tudor inh -8.8%, PLK1 PBD inh -3.9%, HP1b chromo inh 9.7% and Sfp inh inconclusive.
Screening CN(C)CCSc1nc(N)c2c3c(sc2n1)CN(C)CC3 returned G9a block 44.7µM*, BAZ2B block -7.1%, JMJD2A Tudor inh -14.4%, PLK1 PBD inh -25.4%, HP1b chromo inh 10.2% and Sfp inh 11.9%.
Screening COC(=O)C(C)N1C(=O)S/C(=C\c2ccc(-c3ccc(C(=O)O)cc3C)o2)C1=O (stereo not given) returned G9a block 39.8µM*, BAZ2B block inconclusive, JMJD2A Tudor inh inconclusive, PLK1 PBD inh 29.9µM*, HP1b chromo inh inconclusive and Sfp inh -1.3%.
Screening Cc1oc(-c2ccc(Cl)cc2)nc1CN1CCCC(C(=O)N2CCOCC2)C1 (stereo not given) returned G9a block inconclusive, BAZ2B block -13.7%[57.1 µM], JMJD2A Tudor inh -11.6%, PLK1 PBD inh -10.0%, HP1b chromo inh 39.5% and Sfp inh 4.7%.
Screening O=C(Cc1ccc(NC(=O)C2CCN(C(=O)C3CC3)CC2)cc1)Nc1ccc(C(=O)N2CCOCC2)cc1 returned JMJD2A Tudor inh 1.4%, PLK1 PBD inh -17.1% and HP1b chromo inh 30.2%.
`CNC(=O)c1[nH]cnc1C(=O)NCC(=O)OCc1ccccc1` gave G9a block 44.7µM*, BAZ2B block -25.4%, JMJD2A Tudor inh -32.9%, PLK1 PBD inh -5.8%, HP1b chromo inh 37.3% and Sfp inh 8.5%.
Cc1[nH]n(-c2ccc(Cl)cc2)c(=O)c1C(=O)c1ccccc1 was read as BAZ2B block -6.5%, JMJD2A Tudor inh -29.2%, PLK1 PBD inh -16.3%, HP1b chromo inh 28.4% and Sfp inh 3.4%.
COc1ccc(OC)c2sc(N3CCN(C(=O)c4ccc([N+](=O)[O-])s4)CC3)nc12 was read as G9a block 35.5µM*, BAZ2B block inconclusive, JMJD2A Tudor inh inconclusive, PLK1 PBD inh -6.3% and HP1b chromo inh -10.7%.
For Cc1c(Cl)cccc1NC(=O)COC(=O)c1ccc(CN2CCCC2=O)cc1 the results were G9a block 6.3%[59 µM], BAZ2B block 5.6%, JMJD2A Tudor inh -2.0%, PLK1 PBD inh 1.4% and HP1b chromo inh 29.4%.
For O=c1c(-c2cc(F)cc(F)c2)nc2cnc(Oc3ccccc3)nc2n1C1CC1 the results were G9a block -2.0%[12.7 µM] and Sfp inh 1.9%.
Screening CCCn1c(CCC(=O)Nc2cc(OC)cc(OC)c2)nc2cccnc21 returned G9a block -0.9%[59 µM], BAZ2B block -6.7%, JMJD2A Tudor inh -11.6% and HP1b chromo inh 44.2%.
